Bioassay records deposited in PubChem by National Center for Advancing Translational Sciences (NCATS).
KB-V1 cytotox = KB-V1 MDR subline cytotoxicity | Potency, µM (doses to about 46.1 µM), usual class: cytotoxic | KB-V1 MDR cells viability, CellTiter-Glo, 72 h | actives 3.4% (n = 400,000); also: potency is read from the fitted curve at half-maximal effect; % is scaled to controls: 0 for no effect and ±100 for the full control effect; nearly all actives have a fitted effect of over 60% in size
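qHTS viability screen in drug-selected KB-V1 MDR cells: 72 h compound treatment at 37 degrees C, ATP luminescence end point.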
SW480 rerep = DNA re-replication induction in SW480 cells; SW480 DNA re-replication, Hoechst DNA content imaging, 48 h; Potency, µM (doses to about 46.1 µM), for inactives: top-dose re-replication activation, actives largely listed as activators; actives 1.8% (n = 340,000); AID 624297; also: potency is read from the fitted curve at half-maximal effect; % of control where 0% means no effect; nearly all actives have a fitted effect of over 55% in size
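SW480 cells exposed to compounds for 48 hr at 37 C, 5% CO2, then Hoechst-stained 40 min. Nuclear DNA content imaged by fluorescence scanning (405 nm excitation, 500-530 nm emission); re-replication scored as increased high-intensity nuclei.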
IL-1B inflam inh = inflammasome signaling inhibition, IL-1 beta readout | THP-1 LPS/ATP IL-1B secretion, AlphaLISA, 16 h; stronger effect = lower value | activity change, % at 57.5 µM | AID 743279 | actives 4.7% (n = 360,000); in the data active = activity change below about -50%; inconclusive = mostly about -30% to -49%; also: % is scaled to controls: 0 for no effect and ±100 for the full control effect
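THP-1 cells pretreated 1 hr with compounds (up to 57.5 uM final), then stimulated with LPS (250 ng/mL final) plus ATP (1.25 mM final); secreted IL-1B measured by AlphaLISA after 16 hr, decreased signal indicating inhibition.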
MCF10A rerep = induces DNA re-replication in MCF 10a normal breast cells. actives 2.9% (n = 350,000). Potency, µM (highest dose often 46.1 µM), for the others: at the top dose activity, positive = re-replication, most hits filed as activators. MCF 10A DNA re-replication, Hoechst nuclear intensity, 48 h; also: potency is read from the fitted curve at half-maximal effect; % of control where 0% means no effect; nearly all actives have a fitted effect of over 50% in size
KB-3-1 cytotox = kills parental KB-3-1 adenocarcinoma cells | KB-3-1 viability, CellTiter-Glo ATP luminescence, 72 h | Potency, µM (series often up to 46.1 µM), hits mostly cytotoxic | actives 1.4% (n = 400,000) | AID 1347075; also: potency is read from the fitted curve at half-maximal effect; % is scaled to controls: 0 for no effect and ±100 for the full control effect; nearly all actives have a fitted effect of over 60% in size
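KB-3-1 parental drug-naive adenocarcinoma cells in DMEM/10% FBS, incubated 72 h at 37 C with pin-transferred compounds across a concentration series. Viability by CellTiter-Glo luminescence; concentration-response curves fitted after normalization.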
Active calls of the source: *; i = inactive; ? = inconclusive; / = no result given. A selection: hits, their analogues and other compounds. The true share with any hit is near 9.9%. Unless noted, calls follow the shape of the dose curve; as a rule, active = well fitted curve in the direction sought with a large enough effect; inconclusive = small, poorly fitted or top-dose-only effect, or another doubt; inactive = no such curve, though single readings can be large; an effect the other way counts as inactive or inconclusive.

SMILES	KB-V1 cytotox	SW480 rerep	IL-1B inflam inh	MCF10A rerep	KB-3-1 cytotox
N/C(=N/OCC(=O)Nc1cccc2ccccc12)c1nonc1N	15µM*	-6%	-10	0%	i
O=C(CSc1ccccc1)Nc1nc2ccccc2[nH]1	?	?	26	?	15µM*
COc1ccc(C(=O)NC(C(=O)N2CCN(c3ccccc3O)CC2)C(C)C)cc1 (stereo not given)	?	-5%	-3	6%	i
CC1(C)S[C@@H]2[C@H](NC(=O)[C@H](N)c3ccccc3)C(=O)N2[C@H]1C(=O)OC1OC(=O)c2ccccc21 (stereo not given in full)	i	-43%	-56*	1%	i
C/C(=N\NC(=O)COc1cccc(C)c1)c1ccc2ccccc2c1O	i	23µM*	72	13µM*	?
O=C1/C(=C/c2cccc([N+](=O)[O-])c2)CCc2ccccc21	16µM*	?	-121*	?	?
CC1(C)CC(=O)C2=C(C1)N=C1SCCC(=O)N1C2c1cccc([N+](=O)[O-])c1 (stereo not given)	i	-27%	0	-1%	i
CCCn1c(NCc2ccccn2)nc2ccccc21	i	2%	5	4%	i
O=C(CN1CCC(C(O)(c2ccccc2)c2ccccc2)CC1)Nc1ccccc1	?	-3%	-55*	-4%	i
c1ccc(-c2nc(NCc3ccco3)c3oc4ccccc4c3n2)cc1	?	3%	15	16µM*	i
CCOC(=O)N1CCC(NC(=O)c2c(C)nn(-c3ccc(C)cc3)c2-n2cccc2)CC1	7.3µM*	/	/	/	?
N#CC1=C(N)Oc2cc(N)ccc2C1c1ccc(F)cc1 (stereo not given)	i	?	-5	?	?
Cn1c(=O)cc(SCC(=O)NCc2ccc(F)cc2)c2ccc(Cl)cc21	i	/	/	/	i
CC(C)C[C@H](NC(=O)OC(C)(C)C)c1nnc(SCc2cccc(F)c2)o1	i	6%	-10	7%	i
C=CCSc1cc(C)nc2c(-c3ccccc3)cnn12	8.2µM*	?	31	11%	?
COc1ccc(S(=O)(=O)Nc2cccc(-c3ccc(N4CCCCC4)nn3)c2)cc1F	i	/	/	/	i
CCOC(=O)c1cnc(SC)nc1Nc1cccc(F)c1	15µM*	1%	43	-3%	i
CCOC(=O)CC(NC(=O)c1cc2cc(OC)ccc2oc1=O)c1ccc(OC)cc1 (stereo not given)	?	/	/	/	i
Cc1ccccc1NC(=O)c1ccccc1NC(=O)c1ccccc1F	i	-2%	-28	1%	i
CCOc1ccc(S(=O)(=O)Nc2cccc(C(=O)N3CCN(c4ccccc4O)CC3)c2)cc1	21µM*	-7%	-4	?	i
CC(=O)O[C@]1(C(C)=O)CC[C@H]2[C@@H]3C=CC4=CC(=O)C=C[C@]4(C)[C@H]3CC[C@@]21C	13µM*	1%	-25	?	?
CCCC(=O)Nc1nc(C)c(-c2csc(Nc3ccc(Cl)cc3)n2)s1	i	1%	-21	?	?
Nc1ccc(C(=O)N/N=C\c2ccc(OC(=O)c3ccccc3Cl)cc2)cc1	i	-4%	-16	16%	i
CCOC(=O)c1sc(NC(=O)CSc2nc(C)cc(C)n2)c(C#N)c1C	8.2µM*	-1%	31	?	i
COc1cccc(CNC(=O)c2ccc(C)c(S(=O)(=O)N3CCCCC3)c2)c1	?	0%	-58*	?	i
CC[C@H](C)[C@@H]1NC(=O)[C@@H](CC(C)C)NC(=O)[C@H](C(C)C)NC(=O)[C@H]2CSSC[C@H](NC1=O)C(=O)N2	i	/	-116*	/	1.2µM*
CCOC(=O)Cc1csc(NC(=O)Cc2ccccc2)n1	?	-6%	6	7%	i
O=C(c1sc2cc(Cl)ccc2c1Cl)N1CCN(CCc2ccccn2)CC1	i	-26%	-10	19%	i
O=C(Nc1cccc(F)c1)c1ccc(S(=O)(=O)NCC2CCCO2)cc1 (stereo not given)	16µM*	20%	39	5%	i
CC(C)C[C@H]1COc2cccc(N3CCC[C@H]3CO)c2S(=O)(=O)N1	i	/	99	/	i
